# High-throughput results from PubChem.
# ROS inducer: ROS inducers in U2OS cancer cells, primary screen, cell-based, H2DCF-DA fluorescence; 46,000 tested, 2% active; ROS induction (% of piperlongumine), % at 10 µM; U2OS ROS induction; AID 624156, 2012; in the data active = ROS induction above about 79%, passing the limit was not always enough;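 also: 0% = DMSO vehicle median and 100% = reference compound median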
# The depositor's hits bear a star. Many of the other results were omitted from the sample, so hits are more common in it than they were.
SMILES,ROS inducer
C[C@@H]1CN([C@H](C)CO)C(=O)Cc2cc(NC(=O)Nc3ccc4c(c3)OCO4)ccc2O[C@H]1CN(C)CC1CC1,128*
C[C@@H]1CCCCO[C@@H](CN(C)Cc2ccc(C(=O)Nc3ccccc3N)cc2)[C@@H](C)CN([C@H](C)CO)C(=O)c2cc(NC(=O)Nc3cccc4ccccc34)ccc2O1,27
C[C@H]1CN([C@@H](C)CO)C(=O)c2cc(NS(=O)(=O)c3ccc(F)cc3)ccc2O[C@H]1CN(C)C(=O)Nc1ccccc1,-11
C[C@H](CO)N1C[C@H](C)[C@H](CN(C)Cc2ccc3c(c2)OCCN3C)OCc2cnnn2CCCC1=O,17
COCCOC(=O)N1C(=O)[C@@]2(c3ccccc31)[C@H](C(=O)Nc1nc3ccccc3s1)[C@H]1C(=O)O[C@H](c3ccccc3)[C@H](c3ccccc3)N1[C@@H]2c1ccccc1OCCO,11
C[C@@H]1CN([C@@H](C)CO)C(=O)c2cc(NC(=O)Cc3cn(C)c4ccccc34)ccc2O[C@@H]1CN(C)Cc1ccncc1,12
COc1cc2c(cc1OC)CN(C(=O)[C@H]1[C@@H]3C(=O)O[C@@H](c4ccccc4)[C@@H](c4ccccc4)N3[C@@H](c3ccc(O)cc3)[C@]13C(=O)Nc1ccc(C#CC4(O)CCCCCC4)cc13)CC2,-9
C[C@@H]1CCCCO[C@H](CN(C)Cc2ccncc2)[C@@H](C)CN([C@H](C)CO)C(=O)c2cc(NC(=O)C3CCCCC3)ccc2O1,-4
COc1ccc(C#Cc2cnc3c(c2)C(=O)N([C@H](C)CO)C[C@H](C)[C@H](CN(C)C)O3)cc1OC,30
C[C@H](CO)N1C[C@H](C)[C@H](CN(C)C(=O)Nc2ccc3c(c2)OCO3)Oc2c(NS(=O)(=O)c3ccccc3)cccc2C1=O,100*
COC(=O)CCCCCCC(=O)N/N=C/c1ccc(F)cc1,16
Cc1cc(SCC(=O)Nc2cccc(Br)c2)nc2c(C)cccc12,-5
CCOC(=O)c1nnn2c1nc(SCC(N)=O)c1ccccc12,17
COc1cc2c(cc1OC)CN(C(=O)[C@@H]1[C@H]3C(=O)O[C@H](c4ccccc4)[C@H](c4ccccc4)N3[C@H](c3ccccc3OCCO)[C@@]13C(=O)Nc1ccc(C#CC4=CCCCC4)cc13)CC2,6
CC(=O)Nc1ccc(C(=O)CSc2ncn[nH]2)cc1,10
C[C@H](CO)N1C[C@H](C)[C@H](CN(C)Cc2ccc(-c3ccccc3)cc2)Oc2c(NS(=O)(=O)c3ccc(F)cc3)cccc2C1=O,71
C[C@@H]1CCCCO[C@@H](CN(C)C(=O)Nc2ccccc2)[C@@H](C)CN([C@H](C)CO)C(=O)c2cc(NS(=O)(=O)c3cccs3)ccc2O1,9
C[C@@H]1CN([C@@H](C)CO)C(=O)c2cccc(NC(=O)Nc3ccccc3)c2O[C@H]1CN(C)C,-5
Cc1noc(C)c1NC(=O)Nc1ccc2c(c1)C(=O)N([C@@H](C)CO)C[C@H](C)[C@H](CN(C)C(=O)Nc1c(C)noc1C)O2,-5
CCN(CC(=O)Nc1ccc(C(F)(F)F)cc1)S(=O)(=O)c1ccc(C)cc1,2
O=C1Nc2ccc(Br)cc2/C1=C/c1cc2c([nH]1)CCCC2,43
C[C@H]1CN([C@@H](C)CO)C(=O)c2cc(NC(=O)Nc3ccc(C(F)(F)F)cc3)ccc2O[C@@H]1CN(C)C(=O)Nc1ccc2c(c1)OCO2,31
COc1ccc(NC(=O)N(C)C[C@@H]2Oc3ncc(C#Cc4ccc(OC)c(OC)c4)cc3C(=O)N([C@H](C)CO)C[C@@H]2C)cc1,104*
COc1cc2c(cc1OC)CN(C(=O)[C@H]1[C@@H]3C(=O)O[C@@H](c4ccccc4)[C@@H](c4ccccc4)N3[C@@H](c3ccc(OCCO)cc3)[C@]13C(=O)Nc1ccc(C#CC4(O)CCCCCC4)cc13)CC2,6
C[C@H]1CN([C@@H](C)CO)C(=O)Cc2cc(NS(=O)(=O)c3ccc(F)cc3)ccc2O[C@@H]1CN(C)Cc1ccc(C(F)(F)F)cc1,146*
SMILES,ROS inducer
Cc1nc2c(C(=O)NCc3ccc4c(c3)OCO4)cnn2c(C)c1Cc1c(F)cccc1Cl,12
C[C@@H]1CN([C@@H](C)CO)C(=O)c2cc(NC(=O)Nc3ccc(F)cc3)ccc2O[C@@H]1CN(C)C(=O)Nc1ccccc1,-4
O=C1C(=O)N(CCCN2CCOCC2)C(c2cccs2)C1C(=O)c1ccccc1 (centres undefined),-9
O=C(c1ccccc1)N1Cc2ccccc2[C@H]2OC(c3ccc(OCCCO)cc3)=N[C@@]2(CCS(=O)(=O)c2ccccc2)C1=O,100*
CNC[C@@H]1Oc2ccc(NC(=O)Nc3ccc(C(F)(F)F)cc3)cc2C(=O)N([C@@H](C)CO)C[C@@H]1C,-10
COC(=O)N(C)CC1Cc2ccccc2O1 (centres undefined),-1
C[C@@H]1CN([C@H](C)CO)C(=O)c2cc(NS(=O)(=O)c3cccs3)ccc2O[C@H]1CN(C)CC1CCCCC1,-6
C[C@@H]1CCCCO[C@H](CN(C)C(=O)c2ccncc2)[C@@H](C)CN([C@H](C)CO)C(=O)c2cc(NS(=O)(=O)c3ccc(Cl)cc3)ccc2O1,-10
COc1ccc(NC(=O)N(C)C[C@@H]2OCCCC[C@@H](C)Oc3ccc(NC(=O)Nc4ccc5c(c4)OCO5)cc3C(=O)N([C@H](C)CO)C[C@@H]2C)cc1,118*
Cc1noc(C)c1S(=O)(=O)Nc1ccc2c(c1)CC(=O)N([C@@H](C)CO)C[C@H](C)[C@@H](CN(C)C(=O)Nc1ccccc1)O2,-6
C[C@H]1CN([C@@H](C)CO)C(=O)Cc2cc(NC(=O)Nc3ccc(C(F)(F)F)cc3)ccc2O[C@H]1CN(C)Cc1ccc(-c2ccccc2)cc1,12
C[C@@H]1CN([C@H](C)CO)C(=O)Cc2cc(NC(=O)Cc3ccccc3)ccc2O[C@@H]1CN(C)C(=O)NC1CCCCC1,-3
C[C@@H]1CCCCO[C@@H](CN(C)S(C)(=O)=O)[C@@H](C)CN([C@H](C)CO)C(=O)c2cc(NC(=O)Cc3ccccc3)ccc2O1,84*
CCc1cc(=O)oc2cc(C)cc(OCC(=O)C(C)(C)C)c12,73
Cc1ccc(OCC(=O)Nc2cc(-c3nn(C)c(=O)c4ccccc34)ccc2N2CCOCC2)cc1,12
C[C@@H]1CCCCO[C@@H](CN(C)Cc2ccc(C(=O)O)cc2)[C@@H](C)CN([C@H](C)CO)C(=O)c2cc(NC(=O)CCC(F)(F)F)ccc2O1,2
C[C@H](CO)N1C[C@H](C)[C@H](CN(C)C(=O)Nc2cccc3ccccc23)Oc2ncc(-c3cccc(C(F)(F)F)c3)cc2C1=O,109*
COc1cc2c(cc1OC)CN(C(=O)[C@H]1[C@@H]3C(=O)O[C@@H](c4ccccc4)[C@@H](c4ccccc4)N3[C@@H](c3ccccc3OCCO)[C@]13C(=O)Nc1ccc(C#CC4(O)CCCCCC4)cc13)CC2,96*
COc1c(CO)c(O)cc2c1C(=O)CCC2O (centres undefined),-9
COc1ccc(C2=NN3COc4ccccc4C3C2)cc1 (centres undefined),-2
Cc1ccc(S[C@]2(C(=O)NCC(F)(F)F)CC(=O)N(C3CCCCC3)[C@@H]2c2ccc(CO)cc2I)cc1,19
CC(C)NC(=O)Nc1ccc2c(c1)C(=O)N([C@H](C)CO)C[C@@H](C)[C@H](CN(C)S(=O)(=O)c1ccc(Cl)cc1)O2,-1
C[C@@H]1CN([C@@H](C)CO)C(=O)c2cccc(NS(=O)(=O)c3cccs3)c2O[C@@H]1CN(C)S(=O)(=O)c1cn(C)cn1,1
COc1ccc(S(=O)(=O)N(CC(N)=O)c2ccc(C)cc2)cc1,-9
C[C@H]1CN([C@@H](C)CO)C(=O)c2cccc(NC(=O)Nc3ccc4c(c3)OCO4)c2O[C@@H]1CN(C)S(=O)(=O)c1ccc(Cl)cc1,16
CC(C)(C)c1csc(Cc2ccc(-c3csnn3)cc2)n1,-5
O=C(Nc1ccc(C(F)(F)F)cc1)c1cnc(N2CCN(c3ccccn3)CC2)c2ccccc12,96*
